Experimental findings from PubChem BioAssay (NCATS) are described below.

One assay deals with PA-1. Description: Primary qHTS to identify gynecologic anti-cancer compounds using libraries of approved drugs and bioactive compounds (AID 1345084). Also: nearly all actives have a fitted effect of over 55% in size. Also: potency is read from the fitted curve at half-maximal effect. As to activity change, negative = cytotoxicity: % is scaled to controls: 0 for no effect and ±100 for the full control effect. The conditions noted are these: Gynecologic cancer cell panel viability, ATPlite luminescence, 48 h; series mostly up to 57.5 µM. The method in brief: (§1)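 Cell viability after 48 h drug treatment, ATPlite luminescence readout; five doses.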

The subject of the next assay is SKOV3. The assay is described as above. The note with it: Gynecologic cancer cell panel viability, ATPlite luminescence, 48 h; series mostly up to 57.5 µM. The method in brief:
as §1
(In general: In ATP-based viability assays light output follows the ATP content of the culture.)

Assay [1] can be described thus: qHTS assay to identify inhibitors of the type 1 interferon - major histocompatibility complex class I in skeletal muscle: Counter screen cell viability and HiBit confirmation (AID 1347412). Also: potency is read from the fitted curve at half-maximal effect. As to activity change, negative = inhibition: % is scaled to controls: 0 for no effect and ±100 for the full control effect. As to all read-outs here: nearly all actives have a fitted effect of over 60% in size. The note with it: iHSKM muscle cells + IFN-b, HiBiT or CellTiter-Glo, 24 h; for activity change, negative = inhibition: at 45.9 µM (top of the series). The method in brief: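 Myoblasts (C25cl48, HLA-B HiBiT) seeded in medium without dexamethasone, IFN-b 4 ng/ml added except unstimulated columns; 1 hr later compounds pinned (12-pt 1:3, top 46 uM final). Incubated 24 hrs, lysed 10 min, luminescence measured.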
(qHTS replaces the single test concentration by a dilution series.)

For a further assay, the system named is Tov-21-G. The assay is described as follows: Primary qHTS to identify gynecologic anti-cancer compounds using libraries of approved drugs and bioactive compounds (AID 1345084). Also: nearly all actives have a fitted effect of over 55% in size. Also: potency is read from the fitted curve at half-maximal effect. As to activity change, negative = cytotoxicity: % is scaled to controls: 0 for no effect and ±100 for the full control effect. The note with it: Gynecologic cancer cell panel viability, ATPlite luminescence, 48 h; series mostly up to 57.5 µM. The method in brief:
as §1

A further assay concerns Tov112D. The description is as above. The conditions noted are these: Gynecologic cancer cell panel viability, ATPlite luminescence, 48 h; series mostly up to 57.5 µM. The method in brief:
as §1

For another assay, the system named is astro. Description: Drug repurposing screens with cells derived from glioblastoma tumor samples (AID 1345199). Also: nearly all actives have a fitted effect of over 40% in size. Also: potency is read from the fitted curve at half-maximal effect. As to activity, negative = cell killing: % is scaled to controls: 0 for no effect and ±100 for the full control effect. The note with it: viability, ATP luminescence, 48 h; series mostly up to 45.9 µM. The method in brief: (§2)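 Four patient lines of CD133+ GBM neurospheres were screened at several concentrations; hits were retested in those lines plus three slower-growing GBM lines, using 48-hour treatment and ATP-based viability.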

Assay [2] has as its target Nuclear receptor subfamily 1 group I member 2 (Rattus norvegicus) (UniProt Q9R1A7). The assay is described as follows: qHTS assay for small molecule activators of the rat pregnane X receptor (rPXR) signaling pathway (AID 651751; call rule not given here; also: 0% is about no effect). The note with it: rPXR reporter cells, luciferase (One-Glo), 24 h.
Assay [3] in a line: qHTS assay for small molecule activators of the human pregnane X receptor (PXR) signaling pathway (AID 720659; call rule not given here; also: 0% is about no effect).
The nature of assay [4]: Drug repurposing screens with cells derived from glioblastoma tumor samples (AID 1345199). Also: nearly all actives have a fitted effect of over 40% in size. Also: potency is read from the fitted curve at half-maximal effect. The conditions noted are these: GBM patient neurospheres viability, ATP luminescence, 48 h. The method in brief:
as §2

Structures are written as SMILES. Unmarked numbers belong to inactive results. Inconclusive results are not listed. The source made the active and inactive calls. Unless noted, calls follow the shape of the dose curve; as a rule, active = well fitted curve in the direction sought with a large enough effect; inconclusive = small, poorly fitted or top-dose-only effect, or another doubt; inactive = no such curve, though single readings can be large; an effect the other way counts as inactive or inconclusive.

Sequence of Nuclear receptor subfamily 1 group I member 2 (Rattus norvegicus) (Q9R1A7 whole entry, looked up): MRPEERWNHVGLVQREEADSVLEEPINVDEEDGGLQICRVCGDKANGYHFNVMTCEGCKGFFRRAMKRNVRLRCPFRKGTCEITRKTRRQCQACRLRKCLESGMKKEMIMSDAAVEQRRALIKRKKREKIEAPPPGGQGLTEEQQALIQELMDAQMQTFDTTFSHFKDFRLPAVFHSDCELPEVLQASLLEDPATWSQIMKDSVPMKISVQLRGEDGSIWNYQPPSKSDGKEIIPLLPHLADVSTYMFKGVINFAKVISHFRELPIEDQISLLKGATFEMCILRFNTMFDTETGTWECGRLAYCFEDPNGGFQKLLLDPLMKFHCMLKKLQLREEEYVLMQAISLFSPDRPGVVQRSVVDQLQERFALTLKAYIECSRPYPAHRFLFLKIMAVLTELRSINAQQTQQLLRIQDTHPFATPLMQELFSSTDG

For the compound `Cc1cc(N2CCOCC2)cc2[nH]c(-c3c(NC[C@@H](O)c4cccc(Cl)c4)cc[nH]c3=O)nc12`, the figures for the Potency (in the assay on PA-1; in the assay with SKOV3; in assay [1] (HiBiT)) were 14.1 µM (active), 14.1 µM (active) and 6.25 µM (active), respectively.

As to `O=C(Nc1cn[nH]c1-c1nc2ccc(CN3CCOCC3)cc2[nH]1)NC1CC1`, the Potency with PA-1 was 8.91 µM (active); in the assay with SKOV3, 10 µM (active); in the assay on Tov-21-G it was 2.24 µM (active); in the assay on Tov112D it was 11.2 µM (active); in assay [1] (HiBiT), 1.98 µM (active). In assay [1] (Viability), the activity change, negative = inhibition was 61.5%.

For the compound `Nc1ccccc1NC(=O)c1ccc(CNC(=O)OCc2cccnc2)cc1`, the Potency in the assay with PA-1 was 3.16 µM (active); in the assay with Tov-21-G it was 8.91 µM (active).

For the compound `CC1COC2(CCN(c3nc(=O)c4cc(C(F)(F)F)cc([N+](=O)[O-])c4s3)CC2)O1` (stereo not drawn), the Potency result with PA-1, in the assay on SKOV3 and with Tov112D was “inactive” throughout.

`CCCn1c(=O)c2[nH]c(-c3cnn(Cc4cccc(C(F)(F)F)c4)c3)nc2n(CC)c1=O`: the Potency result in the assay with PA-1, in the assay on SKOV3, in the assay with Tov-21-G and with Tov112D was “inactive” throughout.

Take `C=CC(=O)Nc1cc2c(Nc3ccc(F)c(Cl)c3)ncnc2cc1OCCCN1CCOCC1`: the Potency result in the assay on PA-1 and in the assay on Tov112D was “inactive” each time. Moreover, the Potency in the assay with SKOV3 is 3.16 µM (active); with astro, 11.2 µM (active); in [1] (HiBiT), 15.7 µM (active). In addition, the activity change, negative = inhibition in [1] (Viability) is -26.8%.

Consider `Cc1cc(Nc2ncnc3ccc(-c4ccc(CNCCS(C)(=O)=O)o4)cc23)ccc1Oc1ccn2ncnc2c1`, for which the Potency entry in the assay on PA-1, in the assay on SKOV3, in the assay with Tov-21-G and in the assay with Tov112D was “inactive” throughout.

Turning to `CC(C)c1cc(C(=O)N2Cc3ccc(CN4CCN(C)CC4)cc3C2)c(O)cc1O`, the results for the Potency in the assay with PA-1 and in the assay with Tov-21-G were 0.501 µM (active) and 0.355 µM (active), respectively.

Turning to `Cc1ccc(CN2CCNCC2)cc1NC(=O)CNc1ccc(F)c(F)c1`, the Potency result in the assay with PA-1, with SKOV3, with Tov-21-G and in the assay with Tov112D was “inactive” in each case.

Take `CCCCCN(CCC12CC3CC(CC(C3)C1)C2)C(=O)NCCCc1ccncc1`: the Potency result in the assay with PA-1, with SKOV3, in the assay with Tov-21-G and in the assay with Tov112D was “inactive” each time.

As to `COc1c(OCCCN2CCOCC2)ccc2c3n(c(=NC(=O)c4cnc(N)nc4)nc12)CCN3`, the Potency with PA-1 was 0.631 µM (active); with SKOV3, 0.0631 µM (active). Also, the activity change, negative = cytotoxicity with Tov112D is -17.3% [at 11.6 µM].

As for `C=CC(=O)Nc1cccc(Oc2nc(Nc3ccc(N4CCN(C)CC4)cc3)ncc2Cl)c1`, the Potency is 8.91 µM (active) with PA-1; 3.16 µM (active) in the assay with SKOV3; 8.91 µM (active) in the assay on Tov-21-G; 5.62 µM (active) with Tov112D; 22.2 µM (active) in assay [1] (HiBiT).

As to `COc1cc2c(NC3CCN(C(C)C)CC3)nc(C3CCCCC3)nc2cc1OCCCN1CCCC1`, the values for the Potency in the assay on PA-1, in the assay on SKOV3 and in the assay with Tov112D were 31.6 µM (active), 12.6 µM (active) and 22.4 µM (active), respectively.

For the compound `O=C(O)CCCc1c[nH]c2ccccc12`, the Potency entry in the assay with PA-1, with SKOV3, in the assay with Tov-21-G and with Tov112D was “inactive” throughout. Further, the max response in assay [2] was -0.908%. For the same compound, in assay [3], the outcome was inactive.

For the compound `COc1cccc(Nc2c(C(N)=O)cnc3c(C)cc(S(=O)(=O)c4cccc(C(=O)N(C)C)c4)cc23)c1`, the Potency entry with PA-1, in the assay on SKOV3, in the assay on Tov-21-G and in the assay on Tov112D was “inactive” throughout.

For `COc1cc2c(Nc3ccc(NC(=O)c4ccccc4)cc3)ncnc2cc1OCCCN1CCOCC1`, the Potency entry with PA-1 and in the assay on Tov112D was “inactive” in each case. Besides, in the assay with SKOV3, the Potency was 11.2 µM (active).

With `Cc1ccc(C(=O)Nc2ccc(CN3CCN(C)CC3)c(C(F)(F)F)c2)cc1C#Cc1cnc2cccnn12`, the Potency in the assay on PA-1 was 8.91 µM (active); in the assay with SKOV3, 10 µM (active); in the assay with Tov-21-G, 7.08 µM (active); in the assay with Tov112D it was 7.94 µM (active); in assay [1] (HiBiT), 6.25 µM (active); in assay [1] (Viability), 15.7 µM (active).

On to `Cc1c(Cn2c(C)nc3c(C(=O)O)cc(N4CCOCC4)cc32)cccc1C(F)(F)F`, for which the Potency entry with PA-1, in the assay with SKOV3, in the assay with Tov-21-G and in the assay on Tov112D was “inactive” each time.

Take `NC(=O)Nc1cc(-c2cccc(F)c2)sc1C(=O)N[C@H]1CCCNC1`: the Potency in the assay with PA-1 was 2.82 µM (active); in the assay on SKOV3, 0.631 µM (active); in the assay on Tov112D it was 1.78 µM (active); in assay [1] (HiBiT) it was 1.76 µM (active).

Take `CNC(=O)CN1CCC(Oc2cc3c(Nc4cccc(Cl)c4F)ncnc3cc2OC)CC1`: the Potency result in the assay with PA-1 and in the assay on Tov112D was “inactive” each time. The Potency in the assay with SKOV3 is 14.1 µM (active).

As to `Cc1ccc(NC(=O)C2(c3ccc4c(c3)OC(F)(F)O4)CC2)nc1-c1cccc(C(=O)O)c1`, the Potency result in the assay on PA-1, in the assay with SKOV3, in the assay with Tov-21-G and with Tov112D was “inactive” throughout.

Consider `COc1cc(C(=O)NS(=O)(=O)c2ccccc2C)ccc1Cc1cn(C)c2ccc(NC(=O)OC3CCCC3)cc12`, for which the Potency result with PA-1, in the assay on SKOV3, in the assay on Tov-21-G, in the assay with Tov112D and in the assay on astro was “inactive” each time. For the same compound, the activity, negative = cell killing in assay [4] (at 45.9 µM (top of the series), tumour line B) was -14.2%; in [4] (at 45.9 µM (top of the series), tumour line D), -15.9%; in assay [4] (at 46.1 µM (top of the series), tumour line C), 5.07%.

For the compound `Cc1cnc(Nc2ccc(F)cc2Cl)nc1-c1c[nH]c(C(=O)N[C@H](CO)c2cccc(Cl)c2)c1`, the Potency with PA-1 was 31.6 µM (active); in the assay on Tov-21-G, 28.2 µM (active).

Consider `CNC(=O)c1nn(C)c2c1C(C)(C)Cc1cnc(Nc3ccc(N4CCN(C)CC4)cc3)nc1-2`, for which the Potency in the assay on PA-1 is 2.24 µM (active); with Tov112D, 2.24 µM (active); in assay [1] (HiBiT) it was 1.98 µM (active). Moreover, the activity change, negative = inhibition in assay [1] (Viability) was 28.9%.

For the compound `Nc1ncnc2c1c(-c1cnc3[nH]ccc3c1)nn2C1CCCC1`, the Potency was 8.91 µM (active) in the assay with PA-1, 6.31 µM (active) with Tov-21-G, 5.01 µM (active) with Tov112D and 2.22 µM (active) in assay [1] (HiBiT).

On to `COC(=O)Nc1nc2ccc(C(=O)c3ccc(F)cc3)cc2[nH]1`, for which the Potency in the assay on PA-1 is 2 µM (active); in the assay on Tov112D, 3.55 µM (active). In addition, the activity change, negative = inhibition in [1] (Viability) was -28.8%.

For the compound `Nc1nccc(Oc2ccc(NC(=O)c3c[nH]cc(-c4ccc(F)cc4)c3=O)cc2F)c1Cl`, the Potency result in the assay on PA-1, with Tov-21-G and with Tov112D was “inactive” each time. Also, the activity change, negative = inhibition in [1] (Viability) was 1.85%.
